Reference: PubChem BioAssay (NCI)
Compounds without any hit were thinned out: in the full panel of roughly 79,000, 15% have a hit. Activity calls are given as the source filed them. No stated cut-off is given here; in the data, active means growth inhibition above about 70%; inactive means the rest.

Assays:
[1] = NCI Yeast Anticancer Drug Screen. Data for the rad52 strain (AID 147);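 further: 0% = growth of vehicle-treated control cultures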; details: S. cerevisiae rad52 mutant growth inhibition, hits give high values
In short: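 Vehicle-treated cultures served as the reference for growth inhibition of compound-exposed yeast bearing a DNA repair mutation.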

[2] = NCI Yeast Anticancer Drug Screen. Data for the wt1 strain (AID 149);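 further: 0% = growth of vehicle-treated wt1 cultures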; details: S. cerevisiae wt1 strain (SPY 50644) growth inhibition, hits give high values
In short: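 Vehicle-normalised growth inhibition; strain wt1; compound exposure.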

[3] = NCI Yeast Anticancer Drug Screen. Data for the rad50EPP+ strain (AID 151);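 further: 0% = growth of vehicle-treated control cultures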; details: S. cerevisiae rad50 mutant strain, hits give high values
In short: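 In this screen, rad50EPP+ yeast were exposed to compounds. Growth inhibition was scored against vehicle-treated controls.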

[4] = NCI Yeast Anticancer Drug Screen. Data for the mgt1 strain (AID 153); details: S. cerevisiae mgt1 mutant growth inhibition, hits give high values
In short: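 mgt1 strain exposed; growth vs vehicle control recorded as inhibition.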

[5] = NCI Yeast Anticancer Drug Screen. Data for the rad50 strain (AID 155);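 further: 0% = growth of vehicle-only cultures of the same strain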; details: S. cerevisiae rad50 strain growth inhibition, hits give high values
In short: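 A DNA repair-deficient yeast mutant serves as the test organism; compound-induced growth inhibition is calculated against vehicle-treated cells.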

[6] = NCI Yeast Anticancer Drug Screen. Data for the mec2-1 strain (AID 157); details: S. cerevisiae mec2-1 strain, hits give high values
In short: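 Vehicle-treated cultures served as reference for growth inhibition of compound-exposed mec2-1 yeast.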

[7] = NCI Yeast Anticancer Drug Screen. Data for the rad14 strain (AID 159);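 further: 0% = growth of vehicle-treated control cultures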; details: S. cerevisiae rad14 strain growth inhibition, hits give high values
In short: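 Vehicle-treated cultures served as the baseline for growth inhibition of a DNA repair-mutant yeast strain exposed to each compound.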

[8] = NCI Yeast Anticancer Drug Screen. Data for the sgs1 mgt1 strain (AID 161);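 further: 0% = growth of cultures given vehicle only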; details: S. cerevisiae sgs1 mgt1 strain, hits give high values
In short: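 Test agents were incubated with a DNA-repair-mutant yeast strain. Growth was then read and compared against vehicle-treated controls.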

[9] = NCI Yeast Anticancer Drug Screen. Data for the CLN2oe strain (AID 163);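 further: 0% = growth of vehicle-only control cultures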; details: S. cerevisiae CLN2oe strain, hits give high values
In short: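 Inhibition relative to vehicle-treated yeast is reported. Cells: strain with genetic alteration in cell-cycle control, grown with compound.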

[10] = NCI Yeast Anticancer Drug Screen. Data for the cln2 rad14 strain (AID 165);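 further: 0% = growth equal to vehicle treated cultures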; details: S. cerevisiae cln2 rad14 strain, hits give high values
In short: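 Each compound was tested on cln2 rad14 yeast. Inhibition of growth was calculated against vehicle-exposed controls.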

[11] = NCI Yeast Anticancer Drug Screen. Data for the bub3 strain (AID 167); details: S. cerevisiae bub3 mutant strain, hits give high values
In short: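 Inhibition values come from growth of compound-treated mutant yeast normalised to vehicle-treated controls.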

[12] = NCI Yeast Anticancer Drug Screen. Data for the wt2 strain (AID 169);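 further: 0% = growth of vehicle-treated yeast cultures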; details: S. cerevisiae wt2 strain growth inhibition, hits give high values
In short: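 Inhibition of yeast growth was determined after compound treatment, normalised to controls receiving only vehicle.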

[13] = NCI Yeast Anticancer Drug Screen. Data for the mlh1 strain (AID 171);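 further: 0% = growth of vehicle-treated control cultures of the same strain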; details: S. cerevisiae mlh1 strain growth inhibition, hits give high values
In short: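 Vehicle-normalised growth inhibition of a repair- or checkpoint-altered yeast strain following compound treatment.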

[14] = NCI Yeast Anticancer Drug Screen. Data for the sgs1 strain (AID 173);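 further: 0% = growth of vehicle-only control cultures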; details: S. cerevisiae sgs1 mutant, hits give high values
In short: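 Screen format: yeast with repair or checkpoint alterations, compound exposure, growth read relative to vehicle.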

[15] = NCI Yeast Anticancer Drug Screen. Data for the mlh1 rad18 strain (AID 175); details: S. cerevisiae mlh1 rad18 strain growth inhibition, hits give high values
In short: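 Vehicle-treated cultures served as the reference for growth inhibition in a yeast strain carrying DNA damage repair alterations exposed to each compound.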

[16] = NCI Yeast Anticancer Drug Screen. Data for the rad18 strain (AID 177); details: S. cerevisiae rad18 mutant growth inhibition, hits give high values
In short: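 Test articles were incubated with altered yeast defective in DNA damage repair. Results are given as inhibition of growth versus vehicle.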

[17] = at 5.0 µM (retest, dose inferred, filed as 0.5)
[18] = at 50.0 µM (retest, dose inferred, filed as 5.0)

Measured: growth inhibition

O=Cc1cccc2ccc3ccccc3c12
inactive: [1]; at 1.2 µM -6% | [1]; at 3.7 µM 0% | [1]; at 11.0 µM 7% | [1]; at 33.0 µM 62% | [2]; at 1.2 µM -6% | [2]; at 3.7 µM -5% | [2]; at 11.0 µM -8% | [2]; at 33.0 µM 7% | [2]; at 100.0 µM 52% | [3]; at 1.2 µM 5% | [3]; at 3.7 µM 15% | [3]; at 11.0 µM 36% | [4]; at 1.2 µM -2% | [4]; at 3.7 µM -4% | [4]; at 11.0 µM -3% | [4]; at 33.0 µM 32% | [5]; at 1.2 µM -7% | [5]; at 3.7 µM -12% | [5]; [17] -102% | [5]; at 11.0 µM 12% | [6]; at 1.2 µM -1% | [6]; at 3.7 µM -1% | [6]; [17] -45% | [6]; at 11.0 µM 1% | [6]; at 33.0 µM 1% | [6]; [18] 41% | [7]; at 1.2 µM -1% | [7]; at 3.7 µM 1% | [7]; at 11.0 µM 9% | [8]; [17] -56% | [9]; at 1.2 µM -1% | [9]; at 3.7 µM 0% | [9]; at 11.0 µM 9% | [9]; at 33.0 µM 15% | [10]; [17] -52% | [10]; [18] 2% | [11]; at 1.2 µM -7% | [11]; at 3.7 µM -4% | [11]; [17] -54% | [11]; at 11.0 µM -3% | [11]; at 33.0 µM 4% | [12]; at 1.2 µM -2% | [12]; at 3.7 µM -2% | [12]; at 11.0 µM -3% | [12]; at 33.0 µM 26% | [13]; at 1.2 µM 5% | [13]; at 3.7 µM -5% | [13]; at 11.0 µM -2% | [13]; at 33.0 µM 63% | [14]; at 1.2 µM -1% | [14]; at 3.7 µM -2% | [14]; at 11.0 µM 4% | [14]; at 33.0 µM 57% | [15]; [17] -91% | [16]; at 1.2 µM -6% | [16]; at 3.7 µM -2% | [16]; at 11.0 µM 6% | [16]; at 33.0 µM 43%
active: [1]; at 100.0 µM 98% | [3]; at 33.0 µM 77% | [3]; at 100.0 µM 95% | [4]; at 100.0 µM 98% | [5]; at 33.0 µM 94% | [5]; [18] 89% | [5]; at 50.0 µM 99.3% | [5]; at 100.0 µM 97% | [6]; at 50.0 µM 99.5% | [6]; at 100.0 µM 96% | [7]; at 33.0 µM 71% | [7]; at 100.0 µM 99% | [8]; [18] 73% | [8]; at 50.0 µM 98.2% | [9]; at 100.0 µM 88% | [10]; at 50.0 µM 98.7% | [11]; [18] 81% | [11]; at 50.0 µM 98.7% | [11]; at 100.0 µM 97% | [12]; at 100.0 µM 80% | [13]; at 100.0 µM 98% | [14]; at 100.0 µM 99% | [15]; [18] 82% | [15]; at 50.0 µM 98.8% | [16]; at 100.0 µM 98%

CN(C)c1nc2sc3c(c2c(=O)o1)CCCC3
active: [11]; [18] 92% | [11]; at 50.0 µM 75.2% | [15]; [18] 90%
inactive: [1]; at 1.2 µM 2% | [1]; at 3.7 µM 5% | [1]; at 11.0 µM 6% | [1]; at 33.0 µM 26% | [1]; at 100.0 µM 36% | [2]; at 1.2 µM -5% | [2]; at 3.7 µM -4% | [2]; at 11.0 µM -4% | [2]; at 33.0 µM 8% | [2]; at 100.0 µM 32% | [3]; at 1.2 µM 13% | [3]; at 3.7 µM 14% | [3]; at 11.0 µM 21% | [3]; at 33.0 µM 23% | [3]; at 100.0 µM 22% | [4]; at 1.2 µM -5% | [4]; at 3.7 µM -7% | [4]; at 11.0 µM 0% | [4]; at 33.0 µM 16% | [4]; at 100.0 µM 31% | [5]; at 1.2 µM 3% | [5]; at 3.7 µM 6% | [5]; [17] -4% | [5]; at 11.0 µM -13% | [5]; at 33.0 µM 29% | [5]; [18] 43% | [5]; at 50.0 µM 68.9% | [5]; at 100.0 µM 45% | [6]; at 1.2 µM 1% | [6]; at 3.7 µM -1% | [6]; [17] -4% | [6]; at 11.0 µM 0% | [6]; at 33.0 µM 26% | [6]; [18] 29% | [6]; at 50.0 µM 27.9% | [6]; at 100.0 µM 39% | [7]; at 1.2 µM 1% | [7]; at 3.7 µM -3% | [7]; at 11.0 µM 3% | [7]; at 33.0 µM 27% | [7]; at 100.0 µM 45% | [8]; [17] -7% | [8]; [18] 19% | [8]; at 50.0 µM 54.3% | [9]; at 1.2 µM 1% | [9]; at 3.7 µM -1% | [9]; at 11.0 µM -2% | [9]; at 33.0 µM 26% | [9]; at 100.0 µM 40% | [10]; [17] 26% | [10]; [18] 13% | [10]; at 50.0 µM -6.65% | [11]; at 1.2 µM 27% | [11]; at 3.7 µM 39% | [11]; [17] 39% | [11]; at 11.0 µM 44% | [11]; at 33.0 µM 55% | [11]; at 100.0 µM 69% | [12]; at 1.2 µM -1% | [12]; at 3.7 µM 0% | [12]; at 11.0 µM 1% | [12]; at 33.0 µM 26% | [12]; at 100.0 µM 35% | [13]; at 1.2 µM -3% | [13]; at 3.7 µM -4% | [13]; at 11.0 µM -2% | [13]; at 33.0 µM 26% | [13]; at 100.0 µM 31% | [14]; at 1.2 µM -3% | [14]; at 3.7 µM -4% | [14]; at 11.0 µM -1% | [14]; at 33.0 µM 19% | [14]; at 100.0 µM 36% | [15]; [17] -9% | [15]; at 50.0 µM 50.6% | [16]; at 1.2 µM 0% | [16]; at 3.7 µM 1% | [16]; at 11.0 µM 3% | [16]; at 33.0 µM 18% | [16]; at 100.0 µM 48%
